# Screening results deposited in PubChem BioAssay by The Scripps Research Institute Molecular Screening Center.
# This is a sample that favours compounds with a hit; in the whole collection about 2.9% have one here.
# PLCb3 inh: blocks human PLC-beta3 enzyme activity | Purified PLC-beta3, fluorogenic substrate, fluorescence | inhibition, % at 12.2 µM | hit rate 0.18% among 370,000 | AID 720704; in the data active = inhibition above about 11%;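 note: 0% = median of compound wells on plate and 100% = full blocker control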
# ADAM10 inh: inhibits human ADAM10; O14672; recombinant ADAM10, EDANS/DABCYL FRET peptide cleavage, 3 h; inhibition, % at 7 µM; hit rate 0.62% among 370,000; AID 720582;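 active = inhibition above a per-campaign cutoff equal to the mean of compounds falling between control-based bounds plus 3 SD, cut at about 20% in these data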;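 note: 0% = DMSO wells while the 100% control is not disclosed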
# PLC-gamma1 inh: PLC-gamma1 (human) inhibition, primary screen | P19174 | AID 720700 | hit rate 0.84% among 370,000 | inhibition, % at 12.2 µM | purified PLC-gamma1, fluorogenic substrate, fluorescence
# ADAM17 inh: ADAM17 inhibition, QFRET primary screen; recombinant ADAM17, EDANS/DABCYL FRET peptide cleavage; inhibition, % at 6.95 µM; hit rate 0.83% among 370,000; AID 720648;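 active = inhibition above the mean of compounds lying between control limits plus 3 SD, set per campaign, cut at about 8.5% in these data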;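 note: 0% = DMSO-only wells as the low control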
# proKLK7 act: activates the human kallikrein-7 zymogen. P49862. purified proKLK7, EDANS-DABCYL substrate fluorescence; 100% is mature enzyme control, 0% vehicle. activation, % at 7 µM. hit rate 0.9% among 370,000. AID 652039;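 active = activation above the mean of all tested compounds plus 3 SD, computed per campaign excluding outliers beyond control limits, cut at about 13% in these data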
# PLCgamma1 ctr: counter-screen for PLC-beta3 inhibitors: inhibitors of human PLC-gamma1. shares compounds with PLC-gamma1 inh. purified PLC-gamma1, fluorogenic substrate, fluorescence. inhibition, % at 12.3 µM. hit rate 3.1% among 3,300
# PLCbeta3 conf: human PLC-beta3 inhibition, confirmation | shares compounds with PLC-gamma1 inh | purified PLC-beta3, fluorogenic substrate fluorescence | inhibition, % at 12.3 µM | hit rate 1% among 3,300 | AID 743261; in the data active = inhibition above about 11%
# An asterisk follows results filed as active; . = no result given. Cut-off read from the data, not from the text of the source, unless noted: active = inhibition above about 9.5%; inactive = the rest.
SMILES,PLCb3 inh,ADAM10 inh,PLC-gamma1 inh,ADAM17 inh,proKLK7 act,PLCgamma1 ctr,PLCbeta3 conf
CCCCNC(=O)C[C@H]1C[C@@]2(C(=O)OC)C(=C[C@H](C(C)C)O[C@@H]2C2CC2)N(Cc2ccco2)C1=O,5,7,-2,0,1,.,.
CCSc1nnc(NC(=O)c2cc(C)oc2C)s1,3,-5,11*,2,0,-6,-3
CC1(C)CC(N2CCCC2)=CC(=[N+]2CCCCC2)C1,5,12,12*,1,0,-5,3
CCOC(=O)c1ccc(S(=O)(=O)N2CCN(Cc3cc4c(cc3O)OCO4)CC2)cc1,-8,-14,-3,-2,0,.,.
CCOc1ccc(Cl)cc1-c1cc(C(=O)Nc2ccc(F)cc2)[nH]n1,0,11,1,7,0,.,.
CCN(CC(=O)Nc1ccc2c(c1)OCCO2)C(=O)COc1cc(C)ccc1Cl,5,-4,12*,0,0,-8,-2
Cc1ccc(-c2cc(C(=O)N=Nc3c(O)[nH]c4ccccc34)[nH]n2)cc1C,3,0,2,0,0,.,.
COC(=O)c1ccc(N2C(=O)C3CC=CC(C)C3C2=O)cc1 (stereo not given),4,5,10*,3,0,-4,-2
O=C(CN1CCCCCC1)N/N=C/c1cccs1,10,2,16*,7,0,-9,-6
Oc1cc2c(cc1O)C1c3ccc(O)c(O)c3OCC1(O)C2 (stereo not given),3,-1,2,0,12,.,.
CC(C(=O)NC1CCCC1)n1c(C2CC2)nc2ccccc21 (stereo not given),1,2,1,-2,0,.,.
Cc1ccccc1NCc1nnc2n1CCCCC2,-1,0,4,2,0,.,.
CN1CCN(C2CN(Cc3cn(Cc4ccc(C(F)(F)F)cc4)nn3)S(=O)(=O)C2)CC1 (stereo not given),-1,-26,-2,3,1,.,.
O=C(COC(=O)c1c(Cl)cccc1Cl)Nc1cc(Cl)ccc1Oc1ccccc1,4,6,11*,5,0,-6,-6
COc1ccc(-n2c(=S)[nH]c3cc(C(=O)O)ccc3c2=O)cc1,-3,-37,-3,-11,-1,.,.
Cc1c(CN(C)C(=O)c2ccc(Br)o2)cnn1C,5,9,12*,3,0,-7,-5
Cc1cc(Br)cc2c(C(=O)NCC3CCCO3)cc(-c3cccs3)nc12 (stereo not given),2,-9,12*,1,0,-23,-31
O=C(c1cccc(NS(=O)(=O)c2ccc(F)c(F)c2)c1)N1CCCCC1,-1,-3,-1,-2,-1,.,.
COc1ccc(S(=O)(=O)N2CCOCC2)cc1C(=O)NC1CCCCCC1,2,4,12*,1,0,-5,0
COc1ccc(NC(=S)Nc2ccccc2C(F)(F)F)cc1,-2,-21,3,-4,-1,.,.
Cc1c(C)c2c(OCC(=O)NCc3ccncc3)cc3c(c2oc1=O)CCC(C)(C)O3,-125,-442,-86,-128,-7,.,.
COc1cc(/C=C(\C#N)C(=O)c2ccc(O)c(O)c2)cc(I)c1O,-1,0,10*,-2,1,-44,-44
O=C(NCCc1ccc(O)cc1)c1[nH]c(C(F)(F)F)nc1-c1ccccc1,4,3,13*,6,0,-8,-5
COC(=O)[C@]12C[C@H](CC(=O)N3CCN(C(=O)c4ccco4)CC3)C(=O)N(Cc3ccc(Cl)cc3Cl)C1=C[C@H](C1CCCC1)O[C@@H]2C,0,6,5,2,0,.,.
O=C1CC(CC(=O)N/N=C/c2ccccc2[N+](=O)[O-])=NN1,-1,0,13*,0,0,-5,-1
SMILES,PLCb3 inh,ADAM10 inh,PLC-gamma1 inh,ADAM17 inh,proKLK7 act,PLCgamma1 ctr,PLCbeta3 conf
COC(=O)C(Cc1ccc(O)cc1)NC(=O)C(C)NC(=O)c1ccc(C(C)(C)C)cc1 (stereo not given),2,7,9.7*,5,0,6,-14
O=c1cc(N2CCN(c3ccnc4cc(Cl)ccc34)CC2)[nH]c(=O)n1C1CCCCC1,1,-1,0,-1,.,.,.
CC1CCCCC1N(C(=O)c1cc(C2CC2)on1)C1CCCCC1 (stereo not given),-2,5,0,-4,0,.,.
CC(=O)Nc1c2c(nn1-c1ccccc1C)CSC2,-7,-11,-2,1,0,.,.
CCOC(=O)Cc1nnc(NC(=O)CCc2ccccc2)s1,-4,-9,11*,-4,0,-1,-10
Cc1cc(-c2nnc(SCc3ccccn3)o2)no1,11*,8,14*,2,0,-4,-1
COc1ccc(C(C[N+](=O)[O-])c2c(C)[nH]n(-c3ccccc3)c2=O)cc1 (stereo not given),-1,3,10*,-4,-1,3,6
COc1ccc(N(CC(=O)NCCc2ccccc2)C(=O)c2csnn2)cc1,-3,0,3,0,0,.,.
Cc1ccc(S(=O)(=O)NN2C(=O)c3ccccc3NC2c2ccccc2F)cc1 (stereo not given),-70,-103,-43,-32,3,.,.
COc1cccc(NC(=O)NC2CCCCN(Cc3ccc(C)cc3)C2=O)c1 (stereo not given),-2,4,9,2,0,.,.
O=S1(=O)c2ccc(Br)cc2OC[C@@H](c2ccccc2)N1Cc1cn(CCC2OCCO2)nn1,-1,-6,1,-4,0,.,.
O=C(Nc1ccc(Cl)c(Cl)c1)c1ccccc1,2,9,-2,6,1,.,.
COc1ccc(-c2coc3cc(OC)ccc3c2=O)cc1,-6,-15,-6,1,0,.,.
NC(N)=NS(=O)(=O)c1ccc(NC(=S)NC(=O)/C=C/c2cccs2)cc1,-2,-1,13*,-2,-1,-1,-2
C=CCN1[C@H](C#N)[C@@H](c2ccccc2)[C@H]1CO,-2,-5,-2,-3,0,.,.
Cc1ccnc(SCc2cc(=O)c(OC(=O)c3ccc(C#N)cc3)co2)n1,-2,-8,-1,-1,.,.,.
Cc1cc(C)cc(N(CC(=O)NCc2ccco2)C(=O)CCC(=O)Nc2ccccn2)c1,5,2,11*,4,0,-3,-5
COc1ccc(C(=O)N2CCN(C3CCC(c4ccccc4)CC3)CC2)cc1OC (stereo not given),5,6,15*,4,0,-12,-2
COc1ccc2c(c1)CCCN2C(=O)C1CCCN(S(=O)(=O)c2ccc(C(C)(C)C)cc2)C1 (stereo not given),-1,9,1,2,0,.,.
O=C(CCNC(=O)c1ccccc1)NCCc1ccc(Cl)cc1,0,6,9.6*,3,0,-5,-4
OCC[C@@H]1C[C@@H](O)[C@H](O)[C@]2(CCCO2)O1,6,1,12*,-7,-1,-8,-4
Oc1c(N=NC(=S)Nc2ccccc2F)c2ccccc2n1Cc1ccc(F)cc1,10,10,10*,7,0,-2,-4
